Test results reported in PubChem BioAssay (EPA / NIEHS).
Some compounds were tested as several samples or in several runs, with calls that do not always agree. Active and inactive are the calls of the source. Rule for the calls: active = hit-call score of the fitted dose curve at least 0.9, where 1 is the maximum; inactive = score below 0.9.

Experiments:
Settings in all cases: mRNA level, 48 h; actives raise or lower the signal
[1] = read-out: Glutamate-cysteine ligase regulatory (GCLM), GCLM (gene 2730); experiment: LTEA_HepaRG_GCLM: Life Technologies and Expression Analysis (LTEA) Assay for Glutamate-cysteine ligase regulatory (GCLM) using HepaRG (AID 2283500)
Outline: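 Endpoint is GCLM transcript level by qRT-PCR, normalized to three housekeeping genes, after 48 h chemical exposure of human HepaRG cells (0.5% DMSO vehicle, top 100 uM, half-log dilutions). Fitting was bidirectional relative to DMSO.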

[2] = read-out: Glutathione S-transferase M3 (GSTM3), GSTM3 (gene 2947); experiment: LTEA_HepaRG_GSTM3: Life Technologies and Expression Analysis (LTEA) Assay for Glutathione S-transferase M3 (GSTM3) using HepaRG (AID 2283501)
Outline: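 Differentiated HepaRG cells in serum-free induction medium were exposed in duplicate for 48 h to 8 half-log concentrations up to 100 uM in 0.5% DMSO. GSTM3 mRNA was measured by TaqMan qRT-PCR, normalized to ACTB/GAPDH/POLR2A, and fitted bidirectionally versus DMSO.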

[3] = read-out: Heat shock 70 kDa protein 1 (HSPA1A), gene 3303; experiment: LTEA_HepaRG_HSPA1A: Life Technologies and Expression Analysis (LTEA) Assay for Heat shock 70 kDa protein 1 (HSPA1A) using HepaRG (AID 2283502)
Outline: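 Cells were plated and cultured for 48 h, then switched to serum-free induction medium. Chemicals were added at eight half-log concentrations up to 100 uM for 48 h. RNA was then isolated and HSPA1A measured by qRT-PCR with bidirectional curve fitting against DMSO.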

[4] = read-out: Hypoxia-inducible factor 1-alpha (Homo sapiens) (UniProt Q16665); experiment: LTEA_HepaRG_HIF1A: Life Technologies and Expression Analysis (LTEA) Assay for Hypoxia-inducible factor 1 (HIF1A) Trancription factor using HepaRG (AID 2283503)
Outline: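 HIF1A transcript level read by qRT-PCR (ACTB, GAPDH, POLR2A normalization) after 48 h chemical exposure of HepaRG cultures. Eight half-log concentrations, top 100 uM, 0.5% DMSO vehicle, duplicates; bidirectional curve fit against DMSO baseline.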

[5] = read-out: 3-Hydroxy-3-Methylglutaryl-CoA Synthase 2 (HMGCS2), HMGCS2 (gene 3158); experiment: LTEA_HepaRG_HMGCS2: Life Technologies and Expression Analysis (LTEA) Assay for 3-Hydroxy-3-Methylglutaryl-CoA Synthase 2 (HMGCS2) using HepaRG (AID 2283504)
Outline: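 Differentiated human HepaRG cells were exposed in duplicate for 48 h in serum-free induction medium to eight concentrations (top 100 uM, half-log steps, 0.5% DMSO). HMGCS2 mRNA was quantified by TaqMan qRT-PCR, normalised to ACTB, GAPDH and POLR2A, then fitted bidirectionally against DMSO.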

[6] = read-out: HGF (gene 3082); experiment: LTEA_HepaRG_HGF: Life Technologies and Expression Analysis (LTEA) Assay for Hepatocyte Growth Facto (HGF) using HepaRG (AID 2283505)
Outline: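 Differentiated human HepaRG cells in serum-free induction medium were exposed in duplicate for 48 h to eight concentrations (top 100 uM, half-log steps, 0.5% DMSO). HGF mRNA was quantified by qRT-PCR, normalized to ACTB, GAPDH and POLR2A.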

[7] = read-out: Insulin Like Growth Factor 1 (IGF1), IGF1 (gene 3479); experiment: LTEA_HepaRG_IGF1: Life Technologies and Expression Analysis (LTEA) Assay for Insulin Like Growth Factor 1 (IGF1) using HepaRG (AID 2283506)
Outline: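 Cells are thawed, plated and cultured 48 h, then exposed in duplicate to chemical (highest 100 uM, half-log steps, 0.5% DMSO) for another 48 h. Total RNA is analysed by Fluidigm qRT-PCR for IGF1 expression relative to vehicle.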

[8] = read-out: Insulin-like growth factor-binding protein 1 (IGFBP1), IGFBP1 (gene 3484); experiment: LTEA_HepaRG_IGFBP1: Life Technologies and Expression Analysis (LTEA) Assay for Insulin-like growth factor-binding protein 1 (IGFBP1) using HepaRG (AID 2283508)
Outline: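 Differentiated human HepaRG cells in serum-free induction medium were exposed in duplicate for 48 h to eight concentrations, top 100 uM with half-log dilutions, in 0.5% DMSO. Transcript levels came from qRT-PCR normalised to ACTB, GAPDH and POLR2A, fitted bidirectionally against DMSO.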

[9] = read-out: Interleukin 6 (IL6), IL6 (gene 3569); experiment: LTEA_HepaRG_IL6: Life Technologies and Expression Analysis (LTEA) Assay for Interleukin 6 (IL6) using HepaRG (AID 2283509)
Outline: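 qRT-PCR read-out of IL6 transcript, normalized to three housekeeping genes, after 48 h chemical exposure of HepaRG cells; 8-point half-log series, top 100 uM, 0.5% DMSO vehicle. Bidirectional curve fitting against DMSO baseline.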

[10] = read-out: Interleukin 6 Receptor (IL6R), IL6R (gene 3570); experiment: LTEA_HepaRG_IL6R: Life Technologies and Expression Analysis (LTEA) Assay for Interleukin 6 Receptor (IL6R) using HepaRG (AID 2283510);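 for AC50: TaqMan qRT-PCR signal normalized to ACTB GAPDH and POLR2A housekeeping genes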
Outline: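 Cells were thawed, plated and cultured 48 h, then medium was changed to serum-free induction medium. Chemicals were added in duplicate (100 uM top, half-log steps, 0.5% DMSO) for 48 h. Lysates were analyzed by qRT-PCR for IL6R expression.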

[11] = read-out: Potassium channel subfamily K member 1 (KCNK1), KCNK1 (gene 3775); experiment: LTEA_HepaRG_KCNK1: Life Technologies and Expression Analysis (LTEA) Assay for Potassium channel subfamily K member 1 (KCNK1) using HepaRG (AID 2283511)
Outline: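 HepaRG, 48 h exposure, 8-pt half-log series top 100 uM, 0.5% DMSO vehicle, duplicates. Readout: KCNK1 transcript by qRT-PCR (Fluidigm array), housekeeping-normalized; bidirectional curve fit relative to DMSO baseline.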

[12] = read-out: JUN Transcription Factor, JUN (gene 3725); experiment: LTEA_HepaRG_JUN: Life Technologies and Expression Analysis (LTEA) Assay for JUN Transcription Factor using HepaRG (AID 2283513)
Outline: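 Read-out is JUN transcript level by TaqMan qRT-PCR, normalized to ACTB, GAPDH and POLR2A, after 48 h chemical treatment of HepaRG cells. Concentration-response spanned eight half-log points up to 100 uM in 0.5% DMSO.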

[13] = read-out: Lipase C (LIPC), LIPC (gene 3990); experiment: LTEA_HepaRG_LIPC: Life Technologies and Expression Analysis (LTEA) Assay for Lipase C (LIPC) using HepaRG (AID 2283514)
Outline: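 HepaRG, 48 h exposure, 8-pt half-log series from 100 uM in 0.5% DMSO, duplicates. Readout: LIPC mRNA by Fluidigm qRT-PCR, housekeeping-normalized (ACTB/GAPDH/POLR2A). Gain or loss fitted bidirectionally against DMSO baseline.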

[14] = read-out: Lipoprotein lipase (LPL), LPL (gene 4023); experiment: LTEA_HepaRG_LPL: Life Technologies and Expression Analysis (LTEA) Assay for Lipoprotein lipase (LPL) using HepaRG (AID 2283515)
Outline: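 HepaRG, 48 h exposure, 8-pt half-log dilutions from 100 uM, 0.5% DMSO vehicle, duplicates; qRT-PCR (Fluidigm array) of LPL mRNA vs housekeeping genes; bidirectional curve fit relative to DMSO baseline.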

[15] = read-out: MicroRNA 122 (MIR122), gene 406906; experiment: LTEA_HepaRG_MIR122: Life Technologies and Expression Analysis (LTEA) Assay for MicroRNA 122 (MIR122) using HepaRG (AID 2283516); note: the transcript read is the microRNA miR-122
Outline: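 Human liver HepaRG cultures receive test chemicals for 48 h at eight half-log concentrations from 100 uM. Expression is quantified by qRT-PCR with ACTB/GAPDH/POLR2A normalization and fitted bidirectionally against 0.5% DMSO.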

[16] = read-out: MYC, MYC (gene 4609); experiment: LTEA_HepaRG_MYC: Life Technologies and Expression Analysis (LTEA) Assay for MYC using HepaRG (AID 2283518)
Outline: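 Differentiated human HepaRG cells, plated 48 h then switched to serum-free induction medium, were exposed in duplicate for 48 h to 8-point half-log series up to 100 uM in 0.5% DMSO. MYC mRNA measured by qRT-PCR, normalized to ACTB/GAPDH/POLR2A.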

[17] = read-out: matrix metalloproteinase-3 (MMP3), MMP3 (gene 4314); experiment: LTEA_HepaRG_MMP3: Life Technologies and Expression Analysis (LTEA) Assay for matrix metalloproteinase-3 (MMP3) using HepaRG (AID 2283519)
Outline: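 qRT-PCR read-out of MMP3 mRNA (normalised to three housekeeping genes) in HepaRG liver cells after 48 h chemical exposure; 8-point half-log series, top 100 uM, 0.5% DMSO vehicle. Bidirectional curve fitting against DMSO baseline.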

[18] = read-out: Paternally Expressed 10 (PEG10), PEG10 (gene 23089); experiment: LTEA_HepaRG_PEG10: Life Technologies and Expression Analysis (LTEA) Assay for Paternally Expressed 10 (PEG10) using HepaRG (AID 2283520);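 for AC50: PEG10 transcript by qRT-PCR normalised to ACTB GAPDH and POLR2A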
Outline: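 Human HepaRG cultures are dosed for 48 h across an eight-point half-log series starting at 100 uM, with 0.5% DMSO as vehicle and baseline. Gain or loss of PEG10 transcript is measured by qRT-PCR and fitted in both directions.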

[19] = read-out: Nuclear factor NF-kappa-B p105 subunit (Homo sapiens) (UniProt P19838); experiment: LTEA_HepaRG_NFKB1: Life Technologies and Expression Analysis (LTEA) Assay for Nuclear Factor Kappa B Subunit 1 (NFKB1) using HepaRG (AID 2283521);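 note: TaqMan qRT-PCR transcript normalised to ACTB GAPDH and POLR2A housekeeping genes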
Outline: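 Differentiated human HepaRG cells in serum-free induction medium with 0.5% DMSO were exposed for 48 h to eight half-log concentrations, top 100 uM, in duplicate. NFKB1 mRNA measured by Fluidigm TaqMan qRT-PCR, normalised to ACTB, GAPDH and POLR2A; bidirectional fit versus DMSO.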

[20] = read-out: Protein phosphatase 2A (PPP2R4), PTPA (gene 5524); experiment: LTEA_HepaRG_PPP2R4: Life Technologies and Expression Analysis (LTEA) Assay for Protein phosphatase 2A (PPP2R4) using HepaRG (AID 2283522)
Outline: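 Cells were plated, cultured 48 h, switched to serum-free induction medium, then dosed for 48 h (8 points, max 100 uM, 0.5% DMSO). RNA was isolated and PPP2R4 expression measured by TaqMan qRT-PCR.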

Measured: AC50

Hypoxia-inducible factor 1-alpha (Homo sapiens), sequence (Q16665 whole entry, looked up): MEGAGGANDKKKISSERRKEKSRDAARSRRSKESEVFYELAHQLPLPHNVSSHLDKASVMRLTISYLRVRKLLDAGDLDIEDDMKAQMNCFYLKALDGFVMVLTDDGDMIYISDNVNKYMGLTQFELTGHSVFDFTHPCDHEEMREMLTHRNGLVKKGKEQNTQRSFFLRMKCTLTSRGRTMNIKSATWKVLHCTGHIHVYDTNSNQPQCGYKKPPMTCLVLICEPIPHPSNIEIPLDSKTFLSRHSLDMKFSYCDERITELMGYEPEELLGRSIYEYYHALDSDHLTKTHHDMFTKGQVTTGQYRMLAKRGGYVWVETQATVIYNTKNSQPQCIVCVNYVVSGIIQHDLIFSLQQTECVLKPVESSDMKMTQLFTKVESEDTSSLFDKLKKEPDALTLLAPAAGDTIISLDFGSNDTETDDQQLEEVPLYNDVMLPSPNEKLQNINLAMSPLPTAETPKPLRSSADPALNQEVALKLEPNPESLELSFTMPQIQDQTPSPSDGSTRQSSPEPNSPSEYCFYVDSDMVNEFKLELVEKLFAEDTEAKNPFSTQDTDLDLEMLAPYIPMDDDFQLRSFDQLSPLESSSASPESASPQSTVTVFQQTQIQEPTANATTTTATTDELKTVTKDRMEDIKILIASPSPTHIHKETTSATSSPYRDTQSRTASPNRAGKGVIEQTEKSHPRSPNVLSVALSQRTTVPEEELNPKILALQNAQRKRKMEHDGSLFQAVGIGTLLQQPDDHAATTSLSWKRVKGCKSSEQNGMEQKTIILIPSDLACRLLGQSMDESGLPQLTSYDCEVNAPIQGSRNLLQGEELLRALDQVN
Nuclear factor NF-kappa-B p105 subunit (Homo sapiens), sequence (P19838 whole entry, looked up): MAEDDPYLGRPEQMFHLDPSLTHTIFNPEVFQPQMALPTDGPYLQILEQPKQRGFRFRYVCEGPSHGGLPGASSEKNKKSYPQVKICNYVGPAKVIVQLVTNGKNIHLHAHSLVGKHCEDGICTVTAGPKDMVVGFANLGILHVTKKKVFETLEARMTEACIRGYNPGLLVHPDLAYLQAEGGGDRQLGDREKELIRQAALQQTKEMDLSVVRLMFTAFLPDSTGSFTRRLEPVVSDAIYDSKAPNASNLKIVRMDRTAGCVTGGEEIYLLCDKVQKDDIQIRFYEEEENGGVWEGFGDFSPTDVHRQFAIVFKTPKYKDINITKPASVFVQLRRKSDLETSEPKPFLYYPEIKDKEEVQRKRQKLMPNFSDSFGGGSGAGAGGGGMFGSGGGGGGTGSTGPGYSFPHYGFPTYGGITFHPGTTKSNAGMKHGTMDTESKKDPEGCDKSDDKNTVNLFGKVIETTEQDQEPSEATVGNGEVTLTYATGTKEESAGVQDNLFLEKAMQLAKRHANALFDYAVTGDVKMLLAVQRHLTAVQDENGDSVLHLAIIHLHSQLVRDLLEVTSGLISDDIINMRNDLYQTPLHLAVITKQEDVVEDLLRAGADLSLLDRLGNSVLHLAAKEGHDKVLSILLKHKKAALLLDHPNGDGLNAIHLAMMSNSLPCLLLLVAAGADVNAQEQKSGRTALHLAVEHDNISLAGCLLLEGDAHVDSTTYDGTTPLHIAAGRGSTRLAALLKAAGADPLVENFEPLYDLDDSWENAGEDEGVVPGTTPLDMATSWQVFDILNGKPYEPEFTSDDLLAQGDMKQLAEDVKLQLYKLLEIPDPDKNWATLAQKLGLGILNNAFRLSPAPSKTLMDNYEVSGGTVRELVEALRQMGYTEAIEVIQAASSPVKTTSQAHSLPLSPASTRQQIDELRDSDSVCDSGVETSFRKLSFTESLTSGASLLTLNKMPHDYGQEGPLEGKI

O=C(Nc1ccc2[nH]ccc2c1)c1cc2cc(F)ccc2n1Cc1cccc(F)c1
active: [1] 27.8 µM | [3] 90.7 µM | [4] 84.5 µM | [5] 30.2 µM | [7] 33.1 µM | [8] 27.2 µM | [9] 50 µM | [10] 89.5 µM | [12] 50 µM | [13] 59.7 µM | [14] 19.9 µM | [15] 24.9 µM | [16] 15.7 µM | [18] 50 µM
inactive: [2] | [6] | [11] | [17] | [19] | [20]

CC(C)(OO)c1ccccc1
inactive: all assays above

O=C(O)C(Cl)(Cl)Cl
active: [14] 9.92 µM
inactive: [1] | [2] | [3] | [4] | [5] | [6] | [7] | [8] | [9] | [10] | [11] | [12] | [13] | [14] | [15] | [16] | [17] | [18] | [20]

CCC(=O)C(CC(C)N(C)C)(c1ccccc1)c1ccccc1 (stereo not given)
active: [2] 36.2 µM | [5] 36.2 µM | [18] 26.3 µM
not listed: [19]
inactive: all other assays above

Oc1cccc2cccnc12
not listed: [4] | [19]
inactive: all other assays above

O=C(O)C(F)(F)C(F)(F)C(F)(F)C(F)(F)C(F)(F)C(F)(F)C(F)(F)C(F)(F)C(F)(F)C(F)(F)F
active: [10] 47.8 µM | [14] 47.8 µM
not listed: [15]
inactive: all other assays above

ClC1(Cl)C2(Cl)C3(Cl)C4(Cl)C(Cl)(Cl)C5(Cl)C3(Cl)C1(Cl)C5(Cl)C24Cl (stereo not given)
not listed: [19]
inactive: all other assays above

O=C(O)C(F)(F)C(F)(F)C(F)(F)C(F)(F)C(F)(F)C(F)(F)F
active: [5] 22 µM
inactive: all other assays above
